Results on 4 compounds are retold here after PubChem BioAssay (EPA / NIEHS).

Read-out in assay [1]: Transforming growth factor beta 1 (TGFb1), TGFB1 (gene 7040)
Briefly: BSK_KF3CT_TGFb1: BioMAP Diversity Plus: KF3CT Assay for Transforming growth factor beta 1 (TGFb1) Biomarker Activity (AID 2283072). The settings on record: primary human keratinocytes with fibroblasts; actives raise or lower the signal. The essentials:
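Human keratinocyte plus foreskin fibroblast primary co-culture, dosed with chemical for 24 h. TGF-b1 quantified by ELISA. Activity fitted bidirectionally against DMSO negative control as baseline.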

Read-out in assay [2]: C-C motif chemokine 2 (Homo sapiens) (UniProt P13500)
Nature of the assay: BSK_KF3CT_MCP1: BioMAP Diversity Plus: KF3CT Assay for Monocyte Chemoattractant Protein 1 (MCP1/CCL2) Biomarker Activity (AID 2283073). The settings on record: primary human keratinocytes with fibroblasts; actives raise or lower the signal. The essentials: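 Biomarker MCP-1 is measured by ELISA in primary human keratinocytes co-cultured with foreskin fibroblasts, 24 h after chemical treatment; DMSO serves as the negative control and activity baseline.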

Read-out in assay [3]: Matrix Metallopeptidase 9 (MMP9), MMP9 (gene 4318)
Briefly: BSK_KF3CT_MMP9: BioMAP Diversity Plus: KF3CT Assay for Matrix Metallopeptidase 9 (MMP9) Biomarker Activity (AID 2283074).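 On AC50: MMP9 protein level quantified by ELISA in the co-culture.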 The note with it: primary human keratinocytes with fibroblasts; actives raise or lower the signal. The essentials:
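Human keratinocyte and foreskin fibroblast co-culture exposed to chemicals for 24 h; MMP9 biomarker measured by ELISA, bidirectional fitting relative to DMSO; cytotoxicity tracked by SRB total protein staining in parallel cultures.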

Read-out in assay [4]: urokinase plasminogen activator (uPA), PLAU (gene 5328)
Nature of the assay: BSK_KF3CT_uPA: BioMAP Diversity Plus: KF3CT Assay for urokinase plasminogen activator (uPA) Biomarker Activity (AID 2283075). The note with it: primary human keratinocytes with fibroblasts; actives raise or lower the signal. The essentials:
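Primary human keratinocyte/foreskin fibroblast co-culture exposed to chemical; uPA measured by ELISA at 24 h. Bidirectional fit versus DMSO, with parallel SRB total-protein staining for cytotoxicity.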

Read-out in assay [5]: CD40, CD40 (gene 958)
Briefly: BSK_LPS_CD40: BioMAP Diversity Plus: LPS Assay for CD40 Biomarker Activity (AID 2283076). The settings on record: primary human HUVEC with PBMC; actives raise or lower the signal. The essentials:
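Using a multiplexed primary human co-culture (umbilical vein endothelium plus PBMC), CD40 was read by ELISA 24 h after dosing, with cytotoxicity tracked by sulforhodamine B staining of parallel cultures and activity fitted bidirectionally versus DMSO.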

Read-out in assay [6]: E-selectin (Homo sapiens) (UniProt P16581)
Nature of the assay: BSK_LPS_Eselectin: BioMAP Diversity Plus: LPS Assay for Eselectin Biomarker Activity (AID 2283077). The settings on record: primary human HUVEC with PBMC; actives raise or lower the signal. The essentials:
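Dose chemical onto LPS-driven HUVEC/PBMC co-culture; after 24 h, run ELISA for E-selectin; fit up- and down-going responses relative to DMSO control.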

Read-out in assay [7]: Interleukin-8 (IL8), CXCL8 (gene 3576)
Briefly: BSK_LPS_IL8: BioMAP Diversity Plus: LPS Assay for Interleukin-8 (IL8) Biomarker Activity (AID 2283078). The note with it: primary human HUVEC with PBMC; actives raise or lower the signal. The essentials:
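In this LPS system, chemical-treated human umbilical vein endothelium/PBMC co-cultures were harvested at 24 h for IL-8 ELISA.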

The nature of assay [8]: BSK_LPS_SRB: Viability Assessment in the BioMAP Diversity Plus: LPS Assay (AID 2283079).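 Further: total protein by sulforhodamine B absorbance as a cytotoxicity measure; measured one day after compound addition; fitted in both directions against DMSO so loss or gain of signal counts.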 The note with it: primary human HUVEC with PBMC. The procedure, abridged: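 Cytotoxicity endpoint in human endothelial–PBMC co-culture: 24 h exposure, then SRB (0.1%) staining, 560 nm read.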
Read-out in assay [9]: Interleukin-1 alpha (IL1a), IL1A (gene 3552)
Nature of the assay: BSK_LPS_IL1a: BioMAP Diversity Plus: LPS Assay for Interleukin-1 alpha (IL1a) Biomarker Activity (AID 2283080). The settings on record: primary human HUVEC with PBMC; actives raise or lower the signal. The essentials: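 Primary human HUVEC and PBMC co-culture stimulated with LPS is dosed and harvested at 24 h. Both increases and decreases in ELISA-measured IL-1a are scored relative to DMSO.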

Read-out in assay [10]: Monocyte Chemoattractant Protein-1 (MCP1), CCL2 (gene 6347)
Nature of the assay: BSK_LPS_MCP1: BioMAP Diversity Plus: LPS Assay for Monocyte Chemoattractant Protein-1 (MCP1) Biomarker Activity (AID 2283081). The note with it: primary human HUVEC with PBMC; actives raise or lower the signal. The essentials: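 Values derive from bidirectional fitting against DMSO of ELISA-measured MCP-1 in a human primary endothelial and mononuclear cell co-culture, 24 h after chemical addition under LPS activation.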

Assay [11] can be described thus: BSK_LPS_PGE2: BioMAP Diversity Plus: LPS Assay for Prostaglandin E2 (PGE2) Biomarker Activity (AID 2283082). The note with it: primary human HUVEC with PBMC; actives raise or lower the signal. The procedure, abridged: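 HUVEC plus PBMC co-culture stimulated with LPS; secreted PGE2 quantified by ELISA 24 h after chemical dosing. Activity fitted bidirectionally against DMSO as negative control and baseline; parallel SRB total-protein staining served as cytotoxicity check.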

Read-out in assay [12]: Macrophage colony-stimulating factor (MCSF), CSF1 (gene 1435)
Nature of the assay: BSK_LPS_MCSF: BioMAP Diversity Plus: LPS Assay for Macrophage colony-stimulating factor (MCSF) Biomarker Activity (AID 2283083). The note with it: primary human HUVEC with PBMC; actives raise or lower the signal. The essentials:
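Bidirectional fit versus DMSO of ELISA-measured M-CSF in co-cultured human umbilical vein endothelial cells and PBMC, sampled 24 h after dosing.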

Read-out in assay [13]: Tissue Factor, F3 (gene 2152)
Nature of the assay: BSK_LPS_TissueFactor: BioMAP Diversity Plus: LPS Assay for Tissue Factor Biomarker Activity (AID 2283084). The note with it: primary human HUVEC with PBMC; actives raise or lower the signal. The essentials:
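Read-out: CD142 ELISA, 24 h. System: LPS-driven human endothelial/PBMC co-culture. Analysis: up- or down-signal fitted against DMSO.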

Read-out in assay [14]: Tumor necrosis factor (Homo sapiens) (UniProt P01375)
Nature of the assay: BSK_LPS_TNFa: BioMAP Diversity Plus: LPS Assay for Tumour Necrosis Factor alpha (TNFa) Biomarker Activity (AID 2283085). The settings on record: primary human HUVEC with PBMC; actives raise or lower the signal. The procedure, abridged: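 Human umbilical vein endothelial cells co-cultured with PBMC were exposed to test chemical and TNFa measured by ELISA 24 h after dosing. Bidirectional curve fitting was done relative to DMSO as negative control and baseline.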

Read-out in assay [15]: Vascular cell adhesion molecule 1 (VCAM1), VCAM1 (gene 7412)
Briefly: BSK_LPS_VCAM1: BioMAP Diversity Plus: LPS Assay for Vascular cell adhesion molecule 1 (VCAM1) Biomarker Activity (AID 2283086). The note with it: primary human HUVEC with PBMC; actives raise or lower the signal. The essentials:
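Human umbilical vein endothelial cells co-cultured with peripheral blood mononuclear cells under LPS stimulation were exposed to test chemical for 24 h. VCAM-1 levels were then measured by ELISA, with bidirectional curve fitting relative to DMSO as negative control and baseline.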

Read-out in a further assay: CD38, CD38 (gene 952)
Nature of the assay: BSK_SAg_CD38: BioMAP Diversity Plus: SAg Assay for CD38 Biomarker Activity (AID 2283087). The settings on record: primary human HUVEC with PBMC; actives raise or lower the signal. The essentials:
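Fluorescence ELISA of cell-surface CD38 served as the read-out, with either increase or decrease fitted against DMSO controls. Cells were a human umbilical vein endothelium plus PBMC co-culture under SEB/TSST-1 stimulation, measured 24 h after dosing.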

Read-out in assay [16]: CD40, CD40 (gene 958)
Briefly: BSK_SAg_CD40: BioMAP Diversity Plus: SAg Assay for CD40 Biomarker Activity (AID 2283088). The settings on record: primary human HUVEC with PBMC; actives raise or lower the signal. The essentials: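 Endpoint derived by fitting increases or decreases versus DMSO controls. CD40 is detected by fluorescence ELISA in a human vascular co-culture of endothelium and PBMC at 24 h.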

Read-out in another assay: CD69, CD69 (gene 969)
Nature of the assay: BSK_SAg_CD69: BioMAP Diversity Plus: SAg Assay for CD69 Biomarker Activity (AID 2283089).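 On AC50: cell surface CD69 protein quantified by ELISA with fluorescence detection.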 The note with it: primary human HUVEC with PBMC; actives raise or lower the signal. The procedure, abridged:
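Endothelial/PBMC co-culture; chemical added; 24 h incubation; CD69 ELISA with fluorescence detection; bidirectional fit vs DMSO.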

Read-out in assay [17]: E-selectin (Homo sapiens) (UniProt P16581)
Briefly: BSK_SAg_Eselectin: BioMAP Diversity Plus: SAg Assay for Eselectin Biomarker Activity (AID 2283091). The settings on record: primary human HUVEC with PBMC; actives raise or lower the signal. The procedure, abridged: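 Endpoint values derive from bidirectional fitting relative to DMSO, using ELISA-measured E-selectin in a human vascular co-culture (umbilical vein endothelium plus PBMC) sampled 24 h after dosing.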

Read-out in assay [18]: Monocyte Chemoattractant Protein-1 (MCP1), CCL2 (gene 6347)
Briefly: BSK_SAg_MCP1: BioMAP Diversity Plus: SAg Assay for Monocyte Chemoattractant Protein-1 (MCP1) Biomarker Activity (AID 2283090). The settings on record: primary human HUVEC with PBMC; actives raise or lower the signal. The procedure, abridged:
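MCP-1 levels in the endothelial–PBMC SAg co-culture were quantified by ELISA at 24 h post-dosing; both increases and decreases versus DMSO scored. Cytotoxicity monitored by SRB total protein in parallel cultures.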

SMILES strings stand for the structures. Activity calls are given as the source filed them. How the source made its calls: active means hit-call score of the fitted dose curve at least 0.9, where 1 is the maximum; inactive means score below 0.9.

Sequence of Tumor necrosis factor (Homo sapiens) (P01375 whole entry, looked up): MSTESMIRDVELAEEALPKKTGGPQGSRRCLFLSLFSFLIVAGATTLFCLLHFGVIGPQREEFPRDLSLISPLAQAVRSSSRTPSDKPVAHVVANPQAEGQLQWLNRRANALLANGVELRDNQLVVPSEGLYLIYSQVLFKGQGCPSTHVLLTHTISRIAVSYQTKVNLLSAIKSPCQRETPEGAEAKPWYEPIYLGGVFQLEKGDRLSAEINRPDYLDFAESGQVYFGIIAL
Sequence of E-selectin (Homo sapiens) (P16581 whole entry, looked up): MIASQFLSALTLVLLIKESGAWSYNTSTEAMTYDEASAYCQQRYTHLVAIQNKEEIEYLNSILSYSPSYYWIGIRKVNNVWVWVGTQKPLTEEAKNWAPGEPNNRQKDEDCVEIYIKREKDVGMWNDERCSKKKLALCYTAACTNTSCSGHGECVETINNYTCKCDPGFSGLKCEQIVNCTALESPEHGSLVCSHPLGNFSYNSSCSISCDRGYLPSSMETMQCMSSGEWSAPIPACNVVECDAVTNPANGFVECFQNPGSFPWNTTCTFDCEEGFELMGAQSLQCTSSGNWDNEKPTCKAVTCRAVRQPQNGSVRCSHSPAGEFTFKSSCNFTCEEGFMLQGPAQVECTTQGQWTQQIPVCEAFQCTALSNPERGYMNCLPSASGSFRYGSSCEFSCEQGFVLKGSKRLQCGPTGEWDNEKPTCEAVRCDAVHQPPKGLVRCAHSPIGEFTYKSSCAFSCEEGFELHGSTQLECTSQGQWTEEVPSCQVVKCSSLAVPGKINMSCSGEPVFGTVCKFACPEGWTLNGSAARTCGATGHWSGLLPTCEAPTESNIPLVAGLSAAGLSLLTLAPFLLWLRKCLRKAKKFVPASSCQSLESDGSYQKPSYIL

On to `Clc1cc(Cl)c(Cl)cc1Cl`, for which the outcome in assay [1] was “inactive”; in [2], “inactive”; in assay [3], “inactive”; in [4] it was “inactive”; with CD40, CD40 (gene 958) [5] it was “inactive”; in assay [6], “inactive”. Besides, the result in [7], in [8], in assay [9], in [10], in [11] and in assay [12] was inactive. The outcome in [13] was “inactive”; in assay [14], “inactive”; in [15], “inactive”; with CD38, CD38 (gene 952), “inactive”; in the assay with CD40, CD40 (gene 958) [16] it was “inactive”; in the assay with CD69, CD69 (gene 969), “inactive”. The result in assay [17] was inactive.

Take `CCCCCCC(=O)OCC`: the outcome is “inactive” in assay [1]; “inactive” in assay [2]; “inactive” in assay [3]; “inactive” in [4]; “inactive” with CD40, CD40 (gene 958) [5]; “inactive” in assay [6]. In addition, the result in [7], in [8], in [9], in [10], in assay [11] and in assay [13] was inactive. For the same compound, the outcome in [14] is “inactive”; in [15], “inactive”; with CD38, CD38 (gene 952), “inactive”; in the assay with CD40, CD40 (gene 958) [16], “inactive”; with CD69, CD69 (gene 969), “inactive”; in assay [17], “inactive”.

For `CCCCCCCCCCCCCO`, the AC50 in assay [1] is 32.1 µM (active); in assay [2] it was 26.1 µM (active); in assay [3], 31.2 µM (active); in assay [4], 37.6 µM (active); in the assay with CD40, CD40 (gene 958) [5], 37.8 µM (active); in [7], 34.2 µM (active). The AC50 in [15] was 34.7 µM (active); with CD38, CD38 (gene 952) it was 31.1 µM (active); in the assay with CD40, CD40 (gene 958) [16], 29.8 µM (active); in assay [18], 31.5 µM (active); in [17] it was 36.4 µM (active). In addition, the outcome in [6], in assay [8], in assay [9], in [11], in assay [12] and in assay [13] was inactive. The outcome was “inactive” in assay [14] and “inactive” with CD69, CD69 (gene 969).

Take `COc1ccc(S(=O)(=O)N2C(=O)[C@@](c3ccccc3OC)(N3C[C@H](O)C[C@H]3C(=O)N(C)C)c3cc(Cl)ccc32)c(OC)c1`: the result in [1], in assay [2], in [3], in [4], in assay [6] and in [8] was inactive. The outcome in assay [9] is “inactive”; in [10], “inactive”; in [11], “inactive”; in assay [13], “inactive”; in the assay with CD38, CD38 (gene 952), “inactive”; in assay [18], “inactive”. For the same compound, the concentration at half-maximal activity (AC50) in the assay with CD40, CD40 (gene 958) [5] is 20 µM (active); in [7] it was 7.03 µM (active); in assay [12] it was 32 µM (active); in assay [15], 27 µM (active); in the assay with CD40, CD40 (gene 958) [16], 20 µM (active); in the assay with CD69, CD69 (gene 969), 11.9 µM (active). Besides, the AC50 in [17] is 20 µM (active).
